For 13 compounds, Potency results are on record in PubChem BioAssay (NCATS).

Results filed as inconclusive are left out. Calls of active or inactive are those of the source. Calls come from the whole dose curve; as a rule, active = well fitted inhibition curve with a large enough effect; inconclusive = small, poorly fitted or top-dose-only effect; inactive = flat fitted curve, though single readings scatter.

Holding throughout (assay): qHTS profiling for inhibitors of Plasmodium falciparum proliferation (AID 504749); note: nearly all actives have a fitted effect of over 60% in size
Details in all cases: P. falciparum in erythrocytes, SYBR Green DNA, 72 h; series mostly up to 28.7 µM
In general terms: qHTS replaces the single test concentration by a dilution series.

The subject of one assay is CP247. The procedure, abridged: (§1)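 Parasite proliferation within erythrocytes, 72 h exposure. Endpoint: SYBR Green I fluorescence after overnight lysis at room temperature. Controls: 0.29 uM artemisinin, DMSO.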
The test system of the next assay is CP250. An outline of the steps: as §1
The next assay has as its system CP252. An outline of the steps:
as §1

In a further assay the test system is CP256. The procedure, abridged:
as §1

The test system of a further assay is CP260. The procedure, abridged: as §1
The subject of another assay is CP265. An outline of the steps:
as §1

For another assay, the system named is CP266. An outline of the steps:
as §1

A further assay relates to CP286. An outline of the steps:
as §1

Another assay has as its system CP297. An outline of the steps: as §1
Another assay deals with CP325. The procedure, abridged: as §1
For the next assay, the system named is CP238. The procedure, abridged:
as §1

For a further assay, the system named is CP262. An outline of the steps: as §1
In a further assay the test system is CP268. An outline of the steps:
as §1

The subject of another assay is CP269. An outline of the steps:
as §1

The test system of a further assay is CP291. An outline of the steps:
as §1

A further assay has as its system CP305. The procedure, abridged: as §1
In the next assay the test system is CP315. The procedure, abridged:
as §1

For the next assay, the system named is CP329. An outline of the steps: as §1
In a further assay the test system is CP335. The procedure, abridged: as §1
Potency is the fitted concentration of half-maximal effect.

`C=C(CC)C(=O)c1ccc(OCC(=O)O)c(Cl)c1Cl`: the Potency was 10 µM (active) with CP247; 12.6 µM (active) with CP250; 12.6 µM (active) with CP252; 4.47 µM (active) in the assay with CP256; 8.91 µM (active) with CP260; 10 µM (active) in the assay on CP286. For the same compound, the Potency result in the assay with CP265, in the assay with CP266, in the assay on CP297 and with CP325 was “inactive” in each case.
Take `CC(=O)c1ccc2c(c1)N(CCCN1CCC(CCO)CC1)c1ccccc1S2`: the Potency result in the assay with CP238, in the assay on CP247, in the assay with CP250, with CP252, with CP256 and with CP262 was “inactive” throughout. For the same compound, the Potency entry in the assay on CP265, in the assay on CP266, with CP268, with CP269, in the assay on CP291 and with CP297 was “inactive” each time. The Potency entry in the assay with CP305, in the assay with CP315, in the assay with CP325 and with CP329 was “inactive” each time.
In the case of `CCCCCCCCCCOCC(O)CN` (stereo unspecified), the Potency result with CP238, in the assay on CP247, in the assay on CP250, with CP260, in the assay with CP262 and in the assay with CP266 was “inactive” each time. Besides, the Potency result in the assay on CP269, in the assay on CP315 and in the assay on CP329 was “inactive” each time.
`CC(=O)N/N=C/c1ccc([N+](=O)[O-])o1`: the Potency entry in the assay on CP238, in the assay on CP266, in the assay on CP268, with CP269, in the assay on CP286 and with CP291 was “inactive” throughout. Moreover, the Potency entry in the assay on CP305, with CP315, with CP325, in the assay on CP329 and with CP335 was “inactive” each time. Moreover, the Potency in the assay with CP260 is 7.94 µM (active).
Turning to `CCOc1ccc(Cc2nccc3cc(OCC)c(OCC)cc23)cc1OCC`, the Potency entry with CP238, in the assay on CP247, in the assay with CP250, in the assay on CP252, with CP260 and in the assay on CP262 was “inactive” throughout. For the same compound, the Potency entry with CP265, in the assay with CP266, in the assay on CP268, in the assay on CP269, with CP286 and in the assay with CP297 was “inactive” throughout. For the same compound, the Potency entry in the assay with CP305, in the assay with CP315 and in the assay on CP325 was “inactive” in each case.
With `CO/N=C1\CN(c2nc3c(cc2F)c(=O)c(C(=O)O)cn3C2CC2)CC1CN` (stereo unspecified), the Potency in the assay with CP260 was 7.94 µM (active); in the assay with CP268, 12 µM (active); in the assay with CP269, 5.36 µM (active); in the assay on CP286, 7.94 µM (active); with CP335 it was 6.75 µM (active). Besides, the Potency result with CP262 is “inactive”.
As for `CCN(CC)C(=O)/C(C#N)=C/c1cc(O)c(O)c([N+](=O)[O-])c1`, the Potency result in the assay on CP238, in the assay on CP250, with CP252, with CP256, in the assay on CP260 and in the assay with CP262 was “inactive” throughout. In addition, the Potency result with CP265, with CP266, in the assay with CP268, with CP269, in the assay on CP291 and in the assay on CP297 was “inactive” each time. Moreover, the Potency result with CP305, in the assay with CP315, with CP325, in the assay on CP329 and with CP335 was “inactive” each time.
Take `CN(C(=O)CN(CCO)CC(=O)N(C)C(C)(C)Cc1ccccc1)C(C)(C)Cc1ccccc1`: the Potency result in the assay on CP238, in the assay on CP247, in the assay with CP250, in the assay on CP252, in the assay with CP256 and in the assay with CP260 was “inactive” each time. The Potency result in the assay on CP262, with CP265, in the assay with CP266, in the assay on CP269, in the assay on CP291 and with CP297 was “inactive” throughout. The Potency result in the assay with CP305, in the assay on CP315, in the assay on CP325 and in the assay with CP329 was “inactive” each time.
In the case of `CCN(CC)CCNC(=O)COc1ccc(Cl)cc1`, the Potency result in the assay on CP256, with CP262, in the assay on CP266, with CP268, in the assay on CP269 and in the assay on CP291 was “inactive” throughout. The Potency entry with CP305, in the assay on CP315, with CP325, in the assay with CP329 and with CP335 was “inactive” in each case.
With `Cc1cccc(C)c1NC(=O)CN1CCN(CCCC(c2ccc(F)cc2)c2ccc(F)cc2)CC1`, the Potency result with CP238, in the assay on CP247, with CP250, in the assay with CP252, in the assay with CP256 and in the assay with CP260 was “inactive” throughout. In addition, the Potency entry in the assay with CP265, with CP266, in the assay with CP268, in the assay with CP286, in the assay on CP291 and with CP305 was “inactive” throughout. Besides, the Potency result in the assay with CP315, in the assay on CP325 and in the assay on CP329 was “inactive” each time.
For `O=C(N/N=C/c1ccccc1O)c1ccncc1`, the Potency is 8.91 µM (active) in the assay on CP238; 8.91 µM (active) in the assay with CP247; 10 µM (active) in the assay on CP250; 8.91 µM (active) in the assay on CP252; 11.2 µM (active) with CP256; 5.01 µM (active) with CP260. Besides, the Potency with CP286 is 5.01 µM (active); in the assay on CP335 it was 6.01 µM (active). Moreover, the Potency result with CP297 is “inactive”.
In the case of `CN=C(NC#N)Nc1ccc(C2=NNC(=O)CC2C)cc1` (stereo unspecified), the Potency result in the assay on CP266, with CP268, in the assay with CP269, with CP291, with CP297 and in the assay with CP305 was “inactive” each time. The Potency entry with CP315, in the assay on CP325, with CP329 and with CP335 was “inactive” in each case.
As to `CCCOC(C(=O)OC1CCN(C)CC1)(c1ccccc1)c1ccccc1`, the Potency entry with CP262, in the assay on CP266, in the assay on CP297, with CP315 and in the assay with CP329 was “inactive” throughout.
